This is a sample that favours compounds with a hit; in the whole collection about 2.4% have one here.
POLB inh: blocks human DNA polymerase beta activity; hit rate 1.3% among 340,000; AID 485314; Pol beta primer extension/strand displacement, fluorescence kinetic; Potency, µM (highest dose often 114 µM), for inactives: at the top dose activity change, negative = inhibition, actives largely listed as inhibitors; note: % is set by controls: 0 for no effect and ±100 for the full control effect
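Kinetic readout of DNA synthesis with strand displacement by Pol beta. Compound and 10 nM enzyme sit 15 min at room temperature; 50 nM substrate starts the reaction, read immediately and at 10 min.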
Pol kappa inh: inhibitors of human DNA polymerase kappa; Q9UBT6; purified Pol kappa, fluorescent DNA synthesis assay, 10 min; Potency, µM (titrated, usually from 107 µM), without a hit: top-dose activity, negative = inhibition, actives largely listed as inhibitors; hit rate 0.53% among 400,000; note: % is set by controls: 0 for no effect and ±100 for the full control effect
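10 nM Pol kappa was preincubated with compounds for 15 min at room temperature. Reaction started with 50 nM (final) substrate. Fluorescence read kinetically at 0 and 10 min.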
Pol eta inh: inhibitors of human DNA polymerase eta; Potency, µM (series often up to 114 µM), for the others: at the top dose activity change, negative = inhibition, most hits filed as inhibitors; recombinant Pol eta, fluorescent DNA replication assay; hit rate 1.2% among 390,000; Q9Y253; note: % is set by controls: 0 for no effect and ±100 for the full control effect
Target sequence (Q9Y253 whole entry, looked up): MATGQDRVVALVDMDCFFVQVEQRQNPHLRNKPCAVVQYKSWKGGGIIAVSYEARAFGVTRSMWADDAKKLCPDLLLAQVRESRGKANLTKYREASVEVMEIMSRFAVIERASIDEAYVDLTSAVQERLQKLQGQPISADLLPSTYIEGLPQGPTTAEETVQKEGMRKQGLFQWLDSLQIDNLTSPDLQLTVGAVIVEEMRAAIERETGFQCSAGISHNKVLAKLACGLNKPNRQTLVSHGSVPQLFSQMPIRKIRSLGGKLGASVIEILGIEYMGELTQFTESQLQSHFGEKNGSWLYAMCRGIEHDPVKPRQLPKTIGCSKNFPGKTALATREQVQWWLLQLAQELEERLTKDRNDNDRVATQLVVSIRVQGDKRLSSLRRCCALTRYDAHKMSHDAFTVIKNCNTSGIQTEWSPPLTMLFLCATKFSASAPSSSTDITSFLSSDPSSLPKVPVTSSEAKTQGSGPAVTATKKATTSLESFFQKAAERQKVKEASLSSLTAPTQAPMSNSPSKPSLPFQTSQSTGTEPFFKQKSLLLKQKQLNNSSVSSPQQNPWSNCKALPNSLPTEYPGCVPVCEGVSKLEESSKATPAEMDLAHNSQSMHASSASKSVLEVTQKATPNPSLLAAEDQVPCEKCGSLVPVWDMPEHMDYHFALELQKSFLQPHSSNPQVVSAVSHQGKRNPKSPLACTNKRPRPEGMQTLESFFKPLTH
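Pol eta (10 nM) was preincubated with compounds for 15 min at room temperature, after which fluorescent replication substrate (50 nM final) was added to start the reaction. Fluorescence was read kinetically at 0 and 10 min.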
FEN1 inhibitor: human FEN1 inhibition; P39748; Recombinant FEN1 flap cleavage, fluorescence, 15 min; Potency, µM (titrated, usually from 114 µM), for the others: at the top dose activity change, negative = inhibition, hits mostly inhibitors; hit rate 0.35% among 390,000; note: % is set by controls: 0 for no effect and ±100 for the full control effect; nearly all actives have a fitted effect of over 65% in size
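Quantitative HTS format: each compound was titrated, incubated with 10 nM nuclease for 15 min at room temperature, then challenged with flap substrate at 50 nM final. Signal change over 15 min gave concentration–effect curves.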
WRN helicase inh: WRN helicase (human) inhibition. Q14191. WRN helicase unwinding, fluorescent forked duplex, kinetic. Potency, µM (series often up to 114 µM), inactives show at the highest dose activity change, negative = inhibition, actives largely listed as inhibitors. hit rate 0.46% among 360,000; note: % is set by controls: 0 for no effect and ±100 for the full control effect; nearly all actives have a fitted effect of over 55% in size
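Enzyme (20 nM final) and test compound sit together 15 min at room temperature before substrate addition. Substrate is a single-forked duplex oligonucleotide (100 nM) labelled with fluorophore and quencher, with 2 mM ATP; helicase unwinding raises red fluorescence, read kinetically.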
Pol iota inh: blocks human DNA polymerase iota activity; Q9UNA4; Potency, µM (titrated, usually from 115 µM), without a hit: top-dose activity, negative = inhibition, usual class: inhibitors; Pol iota fluorescent replication assay, 10 min; hit rate 1% among 390,000; AID 588590
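Fluorescent replication assay read twice, at 0 min and 10 min after adding 50 nM (final) substrate. Enzyme (10 nM) and compounds were first incubated 15 min at room temperature; enzyme-free buffer wells were negative controls.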
* hit, by the source's call; ? = inconclusive; / = no result given; [ ] = dose if it differs, or a comment. Calls come from the whole dose curve; as a rule, active = well fitted curve in the direction sought with a large enough effect; inconclusive = small, poorly fitted or top-dose-only effect, or another doubt; inactive = no such curve, though single readings can be large; an effect the other way counts as inactive or inconclusive. Potency is the fitted concentration of half-maximal effect.

SMILES	POLB inh	Pol kappa inh	Pol eta inh	FEN1 inhibitor	WRN helicase inh	Pol iota inh
COc1cc(=O)n2c(-c3ccccc3)csc2n1	-8.7%	-4.9%	-13.2%	5.3%	-5.6%	3.0%
CC1(C)C(=O)NCCN1C(=O)c1ccc2nc(Cc3ccccc3F)oc2c1	4.0%	-9.8%	-18.2%	-1.7%	-21.9%	18.9%
COc1ccc2c(c1)-c1nc(/N=C/c3ccc(O)c(OC)c3)sc1CC2	14.9%	-14.1%	-13.2%	-13.7%	79.4µM*	3.9%
Cc1cc(NS(=O)(=O)c2ccc(NC(=O)c3ccc(Br)o3)cc2)nc(C)n1	?	-20.6%	39.8µM*	7.8%	-5.0%[11.6 µM]	?
Nc1c(C(=O)NCCc2ccccc2)nnn1CC(=O)Nc1ccc(Cl)cc1	?	-28.4%	-6.7%	-14.2%	/	79.4µM*
Cc1ccc2c(c1)sc[n+]2Cc1ccccc1	22.5%	-13.0%	-10.1%	-7.6%	1.5%[11.6 µM]	44.7µM*
CCOc1ccc(C(=O)OCC(=O)NCc2ccco2)cc1OCC	20µM*	?	?	-9.6%	?	?
Cc1cccc(CC2S/C(=N/N=C/c3ccco3)N(c3ccccc3)C2=O)c1 (centres undefined)	35.5µM*	-9.7%	-8.8%	-1.0%	-8.4%	-4.0%
Cc1nc2c(C(=O)NCCc3ccc(Cl)cc3)c[nH]n2c(=O)c1Cc1ccc(Cl)cc1	22.4µM*	?	89.1µM*	?	/	79.4µM*
O=C1/C(=N\S(=O)(=O)c2cccs2)C([n+]2ccccc2)=C([O-])c2ccccc21	?	11.3%	31.6µM*	-5.5%	-2.7%[11.6 µM]	29.9%
COC(=O)CC1=NN(c2ccccc2)C(=O)/C1=C\c1ccc(OC)cc1	88.9%	-19.3%	10.5%	-13.2%	50.1µM*	7.3%
Cc1cc(NS(=O)(=O)c2ccc(NC(=O)CCCOc3ccccc3C)cc2)nc(C)n1	-13.2%	-21.4%	79.4µM*	0.0%	?	10µM*
O=C(NCc1cccnc1)c1ccc(NS(=O)(=O)c2cccc([N+](=O)[O-])c2)cc1	/	-12.0%	-11.0%	-6.9%	4.9%	2.6%
CC(=O)N1c2ccc(S(=O)(=O)NCC3CCC(C(=O)Nc4cccc(C)c4C)CC3)cc2CC1C (centres undefined)	22.4µM*	-20.0%	-19.1%	17.9%	/	?
COc1ccccc1C(=O)Nc1ccc(S(=O)(=O)N2CCc3ccccc32)cc1	4.9%	-4.3%	1.7%	-12.2%	-1.9%	-2.3%
O=C(O)COc1ccc(C(=O)c2cccs2)c(Cl)c1Cl	/	1.1%[19.4 µM]	/	/	/	/
COc1cc2c(cc1OC)-c1cc3ccc4c(c3c[n+]1CC2)OCO4	39.8µM*	-21.0%	?	?	7.5%[11.6 µM]	14.1µM*
CSc1cccc(NC(=O)Cn2nnc(C(=O)NCCc3ccccc3)c2N)c1	25.1µM*	-4.9%[60.1 µM]	-21.0%	2.1%	/	79.4µM*
CCN(CCCNC(=O)CCCn1c(=O)[nH]c2ccccc2c1=O)c1cccc(C)c1	5.9%	-8.0%	4.7%	-1.3%	-1.4%	19.7%
Cc1nc(SCC(=O)c2ccccc2)c(C#N)c(-c2ccco2)c1C(=O)NCc1ccco1	3.6%	?	20µM*	7.1%	?	?
NS(=O)(=O)c1ccc(CCNC(=O)c2cc(-c3ccco3)nc3ccccc23)cc1	/	-20.0%	?	-3.4%	-11.3%	-20.4%
COC(=O)c1c(OC)cc2c(c1C)Oc1c(Cl)c(O)c(Cl)c(C)c1C(=O)O2	/	-11.2%[60.1 µM]	/	/	/	/
O=C(c1cccc(S(=O)(=O)N2CCCC2)c1)N1CCN(S(=O)(=O)c2cccc(Cl)c2)CC1	/	-13.3%	-0.7%	-11.5%	-5.3%	-19.1%
O=C(Nc1cccc(-c2nc3cccnc3s2)c1)C1c2ccccc2Oc2ccccc21	-15.5%	-6.0%	8.91µM*	-13.5%	-26.8%[11.6 µM]	-73.7%
CCc1ccc(S(=O)(=O)/N=C2\C=C(Nc3ccc(O)cc3)C(=O)c3ccccc32)cc1	?	-22.6%	?	-15.3%	-11.9%[11.6 µM]	12.6µM*
SMILES	POLB inh	Pol kappa inh	Pol eta inh	FEN1 inhibitor	WRN helicase inh	Pol iota inh
COC(=O)c1ccc(CSc2ccc3nnc(-c4ccc(F)cc4)n3n2)o1	-0.4%	-3.2%	-3.4%	-5.8%	10.4%	-4.3%
CC(C)OCCCn1c(=S)[nH]c2cc3c(cc2c1=O)OCO3	3.4%	-5.4%	1.1%	6.6%	-1.2%	17.2%
O=C(COC(=O)CCC1CCCC1)Nc1nc2c(F)c(F)c(F)cc2s1	1.3%[57.1 µM]	0.0%	-11.6%	-16.2%	-3.8%	0.1%
Cc1ccc(OCc2nn3c(-c4n[nH]c5c4CCC5)nnc3s2)cc1	14.1µM*	/	/	/	/	/
Cc1cccc(C(=O)OCC(=O)NCc2ccco2)c1	/	?	15.8µM*	-15.6%	5.6%[11.6 µM]	79.4µM*
CCc1sc(C(=O)NCCc2ccc(S(N)(=O)=O)cc2)cc1C	82.6%	-14.4%	-7.2%	3.0%	-8.7%	?
COc1ccc(-c2cc(C(F)F)n3ncc(C(=O)N4CCc5ccccc5C4)c3n2)cc1	2.2%	-3.7%	-15.8%	4.5%	-10.7%	36.9%
CCCCCCCCC1=NCCc2c1[nH]c1ccccc21	30.5%	-4.9%	-29.8%	0.9%	-6.8%	48.3%
CCn1cc(C(=O)O)c(=O)c2cc(F)c(N3CCN(S(=O)(=O)c4ccc(NC(C)=O)cc4)CC3)cc21	20µM*	-36.6%	?	?	?	-19.4%
CC(C)CCN1C(=O)c2ccc(C(=O)Nc3ccc(Br)cc3C(=O)O)cc2C1=O	-2.5%	-34.5%	31.6µM*	-25.2%	-7.6%[11.6 µM]	?
COCCCCOc1cc2nc(N3CCCN(C)CC3)nc(NC3CCN(C)CC3)c2cc1OC	/	-3.5%	/	44.7µM*	/	24.0%
O=C1C=CC(=O)N1c1ccc(OC(F)F)cc1	-0.5%	-3.1%	-12.5%	-3.7%	31.6µM*	0.4%
Cc1[nH]c2ccccc2c1C(=O)C(=O)NCCc1c[nH]c2ccccc12	-1.4%	-6.9%	-14.2%	-18.1%	-6.8%[57.1 µM]	-0.4%
NC(=O)CSC1=N/C(=C\c2ccco2)C(=O)N1c1ccc(OC(F)F)cc1	-22.9%	?	31.6%	-9.3%	-9.6%[11.6 µM]	35.5µM*
Cc1cccc(CCNC(=O)c2c[nH]c3ccc(S(=O)(=O)Nc4ccccc4F)cc3c2=O)c1	4.6%	-22.0%[60.1 µM]	-6.3%	11.8%	/	?
CC(=O)Nc1ccc(C(=O)COC(=O)C2CC2)c(F)c1	/	-1.5%	0.4%	10.8%	-4.9%	23.7%
Cc1ccc(NC(=S)NC(=O)c2sc3ccccc3c2Cl)c(C(=O)O)c1	20µM*	/	/	/	/	/
COc1ccc(C(=O)Nc2nc(-c3nnn(-c4ccc(C(C)C)cc4)c3C)ns2)cc1	-0.6%	-22.0%	-4.2%	?	/	0.4%
COc1cc(CC(=O)OCC(=O)NCc2cccs2)cc(OC)c1OC	/	-10.2%	3.7%	-1.3%	-32.9%	53.5%

Screening results deposited in PubChem by National Center for Advancing Translational Sciences (NCATS).
